# Compound activity (PubChem BioAssay)
# Most compounds without a hit are left out; they make up all but 7.9% or so of the library.
# FMDV antiviral – blocks foot and mouth disease virus; FMDV antiviral cell-based qHTS; Potency, µM (highest dose often 57.9 µM), for inactives: at the top dose activity change, negative = inhibition, actives largely listed as inhibitors; 1.2% of 410,000 active; calls by dose curve; tested in HEK293T cells; also: read-out not given here; potency is read from the fitted curve at half-maximal effect; nearly all actives have a fitted effect of over 45% in size
# HCV inhibitor – inhibitors of hepatitis C virus infection | Huh7.5.1 HCVcc-Cre infection, luciferase reporter, 44 h | Potency, µM (doses to about 41.8 µM), inactives show at the top dose activity change, negative = inhibition, usual class: inhibitors | 3.4% of 340,000 active; active = well fitted inhibition curve with a large enough effect; inconclusive = small, poorly fitted or top-dose-only effect, or another doubt; inactive = no such curve, though single readings can be large or run the other way; also: potency is read from the fitted curve at half-maximal effect
#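 Luciferase read-out (15 sec integration) after a 15 min room-temperature substrate step quantifies HCVcc-Cre infection. Cells, 1,000 per well, had compound added 4 h post-plating, then virus at ~0.5 moi, and were cultured 44 h.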
# MARV entry inh – Marburg virus entry inhibition; Marburg virus pseudotyped entry inhibition, cell reporter; Potency, µM (titrated, usually from 37.8 µM), inactives show at the highest dose activity change, negative = inhibition, most hits filed as inhibitors; 1.8% of 300,000 active; calls by dose curve; tested in HEK293 cells; also: potency is read from the fitted curve at half-maximal effect
# LASV entry inh – inhibitors of Lassa virus binding or cell entry | 1.2% of 300,000 active | Lassa virus pseudotype entry inhibition, cell reporter | Potency, µM (titrated, usually from 37.9 µM), inactives show at the top dose activity change, negative = inhibition, hits mostly inhibitors | AID 540256; calls by dose curve; tested in HEK293 cells; also: potency is read from the fitted curve at half-maximal effect; nearly all actives have a fitted effect of over 50% in size
# HCMV inh – blocks human cytomegalovirus replication | AID 1259415 | activity change, negative = inhibition, % at 57.5 µM | 4.5% of 410,000 active | HFF cells, HCMV-luciferase reporter, 72 h; active compounds read low; in the data active = activity change below about -60%; inconclusive = no clear call, values can overlap the other calls; inactive = above about -39%
#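 Two-dose cell screen: HFF monolayers treated with compounds and infected with luciferase-expressing HCMV at 1 PFU/cell, 72 h at 37C, then lysed for luciferase measurement.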
# * = called active by the depositor; ? = inconclusive; / = no result shown; ! = a repeat was not active; [ ] = another dose, or the depositor's remark. % is scaled to controls: 0 for no effect and ±100 for the full control effect.
SMILES,FMDV antiviral,HCV inhibitor,MARV entry inh,LASV entry inh,HCMV inh
c1ccc(-n2cc(CN3CCCC(CN4CCCC4)C3)c(-c3ccc4c(c3)OCO4)n2)cc1 (stereo not drawn),-8%,13µM*,/,/,?
CC(C)(C)c1ccc(Oc2ccc(NC(=O)c3cccs3)cn2)cc1,13µM*,?,13µM*,?,?
Cc1cc(C)c2c(=O)cc(C(=O)NCCc3ccc(S(N)(=O)=O)cc3)oc2c1,-27%,/,-10%[46.1 µM],-2%[46.1 µM],12
CCCOc1ccc(C(=O)NNC(=S)NC(=O)c2ccco2)cc1,?,-25%,?,?,-31
O=C(Cn1nnc(-c2ccc(F)cc2)n1)N1CCCCC1,7%,10%,-1%[46.1 µM],11%[46.1 µM],-38
COc1cc(Cl)c(C)cc1NC(=O)c1cnc(N2CCCCC2)c2ccccc12,-9%,/,/,-23%[46.1 µM],1
Fc1cccc(CNc2ncnc3cc(Cl)ccc23)c1F,?,7.1µM*,/,/,?
COc1ccc(-c2csc(NC(=O)c3cccc(N4C(=O)CCC4=O)c3)n2)cc1C,?,/,6%,0%,?
COc1ccc(/C=C2\SC(=O)N(CCCC(=O)Nc3ccc(C(=O)O)cc3)C2=O)cc1,4µM*,/,/,/,-101*
Cn1nc(C(C)(C)C)cc1C(=O)N1CCCCC1c1cc(C(=O)NCc2ccccc2)no1 (stereo not drawn),?,/,/,/,-31
COc1ccc(NC(=O)c2ccc(NC(=O)CN3CCN(c4ccccc4)CC3)cc2)cc1,-16%,16%,/,/,0
CC(C)Cn1cc(NC(=O)NCc2ccc(Cl)cc2)c2ccccc2c1=O,-18%,/,/,-4%[46.1 µM],-105*
COc1ccc(/C=N/NC(=O)c2ccccc2OCc2ccccc2)c(OC)c1,-16%,13µM*,?,?,?
COc1ccc(N2CCN(C(=O)c3ccc(CS(=O)(=O)c4ccc(Br)cc4)o3)CC2)cc1,-14%,15%,8%[46.1 µM],8%[46.1 µM],-84*!
CCOc1ccc(NC(=O)C2CCN(S(=O)(=O)c3c(C)noc3/C=C/c3ccco3)CC2)cc1,-27%,/,?,5%[46.1 µM],-78*
c1ccc(Cn2ccc(-c3cnc(-c4ccccc4)s3)n2)cc1,-17%,?,?,11µM*,58
COc1ccc(-c2nn(-c3ccccc3)cc2C(=O)O)cc1N,-22%,15%,/,/,1
COc1ccc(CCN2C(=O)CC(NNC(=O)c3ccccc3Br)C2=O)cc1 (stereo not drawn),-13%,1%,-2%,14%,-65*
Cn1c(N2CCOCC2)c(/C=N/O)c2ccccc21,-22%,7%,23%[46.1 µM],-22%,-10
O=C(/C=C/c1ccccc1)/C=C/c1ccccc1,?,?,9.2µM*,?,-73*
Cc1ccc(C)c(NC(=O)Cn2c(SCC(=O)NCc3ccccc3)nc3ccccc32)c1,-8%,/,/,-18%[46.1 µM],7
CCOC(=O)c1cnc(SCC(=O)Nc2cc(OC)cc(OC)c2)nc1N,0%,?,-1%,-21%,-60*
COc1cc(SC)ccc1C(=O)Nc1nc2ccccc2[nH]1,0.035µM*,-15%,?,?,-98*
CCc1ccc(-n2c(=O)c3c4c(sc3n(CC(=O)c3ccc(F)cc3)c2=O)CCC4)cc1,-21%,/,-2%[46.1 µM],19%[46.1 µM],-88*
Cc1c(NC(=O)c2ccc(S(=O)(=O)N(C)C)cc2)cccc1-n1cnnn1,-10%,-21%,/,/,0
SMILES,FMDV antiviral,HCV inhibitor,MARV entry inh,LASV entry inh,HCMV inh
Cc1ccc(CSC2=NC(C)(C)Nc3ccccc32)c(C)c1,-20%,/,/,16%[46.1 µM],-9
CCN(c1ccc(C)cc1C)S(=O)(=O)c1nnc(NC(=O)CC(C)C)s1,-19%,/,/,14%[46.1 µM],-32
CC(C)C[C@@H](CN1CCCC1CN1C(=S)NC[C@@H]1Cc1ccc(O)cc1)N1C[C@H](Cc2ccc(O)cc2)N(CC2CCCCCC2)C1=S (stereo partly drawn),?,?,/,/,-90*
C/C(=N/NC(=O)c1ccncc1)c1ccc(NC(=O)c2ccc(Cl)cc2Cl)cc1,5%,-2%,?,1%[46.1 µM],36
CCC(C)C(=O)O[C@@H]1[C@H](OC(C)=O)c2c(ccc3ccc(=O)oc23)OC1(C)C (stereo partly drawn),/,/,/,/,-33
CN(C(=S)Oc1ccc(C(=O)Nc2ccccc2)cc1)c1ccccc1,-11%,?,?,?,-67*
C=CC[C@@H](CC(=O)N(CCO)Cc1ccccc1)C(=O)N[C@@H](C)COC(=O)[C@@H](CC=C)Cc1ccc(F)cc1,?,?,/,/,-12
Cc1ccc(S(=O)(=O)c2c(C)nn(C(C)(C)C)c2OC(=O)c2ccc(Br)o2)cc1,?,?,?,11µM*,-64*
O=C(Nc1cc(Cl)ccc1N1CCOCC1)c1ccc(Br)o1,-5%,5%,-21%,0%,/
COc1ccc(-c2csc3nc(-c4cccnc4)nc(Cl)c23)cc1OC,?,?,?,?,-71*
C[C@H]1COC(=O)[C@@H](Cc2ccc(F)cc2)C/C=C\C[C@@H](CC(=O)NCCO)C(=O)N1,-19%,3.5µM*,/,/,-5
CC(=O)OC(C)(C)/C=C/C(=O)[C@](C)(O)C1[C@H](O)C[C@@]2(C)C3CC=C4C(C=C(O[C@@H]5O[C@H](CO)[C@@H](O)[C@H](O)[C@H]5O)C(=O)C4(C)C)[C@]3(C)C(=O)C[C@]12C (stereo partly drawn),0%,-48%[8.37 µM],/,/,-86*
CCc1ccc2oc(C(=O)N3CCN(c4ccc(OC)cc4)CC3)cc(=O)c2c1,?,?,?,?,-63*
O=S(=O)(c1ccccc1)C1(S(=O)(=O)c2ccccc2)CCCC1,2%,-17%,12%,?,10
O=C(NNC(=O)c1ccccn1)c1cccc([N+](=O)[O-])c1,18%,-29%,-26%[46.1 µM],/,-28
CCOc1cc(CNC2CCCC2)cc(Cl)c1OCc1ccc(F)cc1,/,4µM*,5.8µM*,?,-16
Oc1ccccc1N=Cc1sc2ccccc2c1Cl,8%,-26%,?,-28%,-76*
C=CCN1c2ccccc2[C@]23C[C@@H](C(=O)OC)N(C(=O)Nc4ccc(C(F)(F)F)cc4)C2=NC(C(=O)OC)=C(C(=O)OC)[C@H]13,/,/,17%[14.2 µM],/,/
NS(=O)(=O)c1ccc(NC(=O)CN2CCN(Cc3ccccc3)CC2)cc1,-5%,20%,11%,-1%,34
CCOC(=O)C1CCN(C(c2ccccc2OC)c2c(O)cc(C)n(CCOC)c2=O)CC1 (stereo not drawn),0%,/,/,-8%[46.1 µM],5
O=C(NCCN1C(=O)S/C(=C\c2ccc(F)cc2)C1=O)c1cccc(S(=O)(=O)N2CCOCC2)c1,-11%,10µM*,-37%,1%,8
CCOc1c(Cl)cc(C(=O)NCCN2CCCCC2)cc1Cl,-8%,10µM*,?,-14%,9
Cc1c(C=O)c(C=O)c(C)n1Cc1ccccc1,?,?,?,?,-81*
O=C(Nc1cccc(S(=O)(=O)N2CCCCC2)c1)Nc1ccc(Cl)cc1Cl,?,?,?,?,-100*
COc1ccccc1CC(=O)Nc1nc(-c2ccc(F)c(F)c2)cs1,-28%,10µM*,?,?,-20
